JMJD2A Tudor: inhibitors of human JMJD2A Tudor domain; O75164; AlphaScreen JMJD2A-Tudor / H3K4me3 peptide binding; Potency, µM (titrated, usually from 114 µM), inactives show at the highest dose activity change, negative = inhibition, most hits filed as inhibitors; 390,000 compounds, 4.4% hits; also: potency is read from the fitted curve at half-maximal effect; % is scaled to controls: 0 for no effect and ±100 for the full control effect; nearly all actives have a fitted effect of over 50% in size
BAZ2B block: BAZ2B (human) inhibition; Q9UIF8; AlphaScreen BAZ2B-H3K14Ac peptide displacement; Potency, µM (top dose mostly 114 µM), for inactives: at the top dose activity change, negative = inhibition, most hits filed as inhibitors; 360,000 compounds, 4.4% hits; also: potency is read from the fitted curve at half-maximal effect; % is scaled to controls: 0 for no effect and ±100 for the full control effect; nearly all actives have a fitted effect of over 60% in size
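AlphaScreen displacement: compounds (up to 110uM) incubated 30 min at room temperature with a preformed 50 nM BAZ2B/50 nM biotinylated H3K14Ac peptide complex in PBS pH 7.4 with Tween-20. Donor and acceptor beads at 10 ug/mL final added, 20 min light-protected before reading.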
HP1b binding inh: HP1-beta chromodomain-methylated histone interaction inhibition | P83916 | AlphaScreen HP1-beta / biotin-H3K9me3 peptide binding | Potency, µM (series often up to 114 µM), for the others: top-dose activity change, negative = inhibition, usual class: inhibitors | 390,000 compounds, 0.56% hits | AID 540317; also: potency is read from the fitted curve at half-maximal effect; nearly all actives have a fitted effect of over 70% in size
Target sequence (P83916 whole entry, looked up): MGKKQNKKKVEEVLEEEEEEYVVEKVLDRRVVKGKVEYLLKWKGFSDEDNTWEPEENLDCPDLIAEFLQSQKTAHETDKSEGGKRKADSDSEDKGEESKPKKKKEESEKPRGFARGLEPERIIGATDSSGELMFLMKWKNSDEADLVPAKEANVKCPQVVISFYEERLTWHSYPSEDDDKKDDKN
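AlphaScreen: HP1-beta (50 nM) preformed 30 min with biotin-H3(1-18)K9me3 peptide (50 nM) in PBS pH 7.4, 0.01% Tween-20. Compound added for 30 min at RT, then streptavidin donor/nickel chelate acceptor beads (10 ug/mL) for 30 min.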
PLK1 PBD inh: PLK1 (human) polo-box domain binding inhibition | Potency, µM, inactives show max response, negative = inhibition, usual class: inhibitors | 360,000 compounds, 2.8% hits | AID 720504 | Plk1 PBD binding of FITC phosphopeptide, fluorescence polarization | P53350; also: potency is read from the fitted curve at half-maximal effect; series mostly up to about 57 µM; % is scaled to controls: 0 for no effect and ±100 for the full control effect; nearly all actives have a fitted effect of over 65% in size
PI5P4K alpha inh: blocks human PI5P4K alpha kinase activity | P48426 | PI5P4Kalpha enzyme, ADP-Glo luminescence, 60 min; hits give low values | max response, % | 330,000 compounds, 1.2% hits | AID 652105; active = max response of -50% or lower; inconclusive = between -30% and -50%; inactive = -30% or higher; also: value at the top dose of about 77 µM; % is scaled to controls: 0 for no effect and ±100 for the full control effect
Target sequence (P48426 whole entry, looked up): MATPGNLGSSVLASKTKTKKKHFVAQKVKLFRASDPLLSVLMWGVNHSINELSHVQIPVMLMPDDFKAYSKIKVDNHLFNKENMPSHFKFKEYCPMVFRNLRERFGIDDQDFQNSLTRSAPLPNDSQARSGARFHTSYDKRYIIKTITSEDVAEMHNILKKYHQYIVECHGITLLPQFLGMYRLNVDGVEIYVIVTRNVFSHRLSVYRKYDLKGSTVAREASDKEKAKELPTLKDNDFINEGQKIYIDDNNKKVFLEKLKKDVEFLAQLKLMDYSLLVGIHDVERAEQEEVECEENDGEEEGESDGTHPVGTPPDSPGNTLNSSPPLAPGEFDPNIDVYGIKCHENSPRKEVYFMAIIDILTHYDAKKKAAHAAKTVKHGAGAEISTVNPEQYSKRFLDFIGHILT
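Human PI5P4Kalpha with substrate in 0.038 M HEPES pH 7.4, 0.28 mM EGTA, 0.1% CHAPS, 5% DMSO; reaction started with 5 microM ATP (final), 60 min at room temperature. ADP formed read by ADP-Glo luminescence.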
G9a inh: blocks human histone lysine methyltransferase G9a. Q96KQ7. 350,000 compounds, 8.8% hits. AID 504332. G9a H3K9 monomethylation, AlphaScreen, 2 h. Potency, µM (highest dose often 102 µM), for inactives: at the highest dose activity, negative = inhibition, hits mostly inhibitors; also: potency is read from the fitted curve at half-maximal effect; % is scaled to controls: 0 for no effect and ±100 for the full control effect; nearly all actives have a fitted effect of over 75% in size
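Chemiluminescent proximity detection of H3K9 monomethylation, read after 10 min bead incubation in the dark. Reaction: 20 nM G9a, 500 nM biotin-H3K9 peptide, 20 uM SAM cofactor, 2 h, room temperature, following 15 min enzyme-compound preincubation.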
Active calls of the source: *; u = inconclusive; x = no result given; ! = repeats disagree; [ ] = another dose, or the depositor's remark. The list is not random: actives were taken first. Their share in the collection is about 12%. Unless noted, calls follow the shape of the dose curve; as a rule, active = well fitted curve in the direction sought with a large enough effect; inconclusive = small, poorly fitted or top-dose-only effect, or another doubt; inactive = no such curve, though single readings can be large; an effect the other way counts as inactive or inconclusive.

SMILES	JMJD2A Tudor	BAZ2B block	HP1b binding inh	PLK1 PBD inh	PI5P4K alpha inh	G9a inh
O=C1CC(NNc2ccccc2)C(=O)N1c1ccccc1 (configuration not stated)	-33%	-17%	5%	-21%	-15	8.9µM*
O=C(c1c(O)c2ccc(Cl)cc2[nH]c1=O)C1CC1	x	x	x	x	x	0%[59 µM]
Cn1c(N=NC(=O)c2ccccc2)c(O)c2ccccc21	32µM*	22µM*	32µM*	27µM*	-20	u
CC1=Nn2c(nnc2-c2cc(-c3ccccc3)n[nH]2)SC1	0%	11%	43%	-4%	-2	14µM*
CCOc1ccccc1NC(=O)c1nc(S(=O)(=O)Cc2ccccc2)ncc1Cl	-29%	-30%	4%[57 µM]	u	2	40µM*
CCOC(=O)c1ccc(NC(=O)CC2C(=O)N(c3cccc(OC)c3)C(=O)N2Cc2ccc(OC)cc2)cc1 (configuration not stated)	-17%	-15%	26%	x	x	-3%[59 µM]
COc1ccc(C(=O)c2ccc(OC)cc2OC)cc1	3%	0%	43%	3%	-3	x
COc1ccc(NC(C)C(=O)N/N=C/c2ccccc2OCc2cccc(Br)c2)cc1 (configuration not stated)	11µM*	10µM*	u	-5%	4	40µM*
CCC(=O)Nc1cc(-c2nn(C)c(=O)c3ccccc23)ccc1N1CCOCC1	-4%	-16%	35%	-8%	1	13%
Cc1ccc(NCCCn2ccc(NC(=O)OCc3ccccc3)nc2=O)cc1C	56µM*	x	u	-7%	8	x
Cc1ccc(S(=O)(=O)O/N=C2\CCCc3ccccc32)cc1	17%	-4%	55%	1%	1	18%[12.7 µM]
O=[N+]([O-])c1ccc(Cl)cc1N1CCOCC1	-35%	-12%	11%	-7%	9	-1%[0.501 µM]
CC1CCN(C(=O)c2cc(-c3ccco3)on2)CC1	-13%	0%	1%	-11%	-11	u
Cc1ccc(/C=N/Nc2cn[nH]c(=O)n2)o1	u	40µM*	21%	-9%	4	25%
CCOC(=O)c1scc(-c2ccc(C)cc2)c1S(=O)(=O)Nc1cc(Cl)ccc1OC	-24%	-39%	11%	x	x	-40%[59 µM]
Cc1sc(N/N=C/c2cc([N+](=O)[O-])ccc2O)nc1-c1ccccc1	22µM*	-8%	16%	15µM*	u	5%
Cc1ccc(CNC(=O)CCc2c(C)nc3nc(C)nn3c2C)cc1	-12%	6%	36%	x	x	8%[59 µM]
CC(C)OC(=O)c1nn2c(C(F)(F)F)cc(-c3ccc(Br)o3)nc2c1Br	-22%	-4%	10%	u	x	35µM*
CCOC(=O)C1=NN(C(C)=O)C2(CC(=O)N(c3cc(C)cc(C)c3)C2=O)C1 (configuration not stated)	-2%	4%	7%	0%	11	11%[59 µM]
CC1=Nc2ccccc2N=C(NC(=O)/C=C/C(=O)O)C1c1ccccc1 (configuration not stated)	-16%	-27%	44%	-4%	-2	11µM*
NS(=O)(=O)c1ccc(NC(=S)NCc2ccco2)cc1	-29%	u	u	27µM*	-21	3.2µM*
COc1ccc(C(=O)/C=C/Nc2ccc(S(=O)(=O)Nc3cc(OC)nc(OC)n3)cc2)c(OC)c1	-26%	-22%	10%	-6%	5	25µM*
O=C(Nc1nc2ccsc2c(=O)s1)C1CCC1	4%	-12%	27%	6%	0	1%
CCc1ccc(CNC(=O)C2CCN(S(=O)(=O)N3CCCC3)CC2)cc1	-12%	-3%	25%	-9%	2	x
Cn1c(SCc2ccccc2)nc2c1c(=O)[nH]c(=O)n2C	-5%	11%	46%	-25%	4	-20%
SMILES	JMJD2A Tudor	BAZ2B block	HP1b binding inh	PLK1 PBD inh	PI5P4K alpha inh	G9a inh
Cc1ccc(C)c(S(=O)(=O)N/N=C/c2ccc(C(=O)O)cc2)c1	-12%	0%	26%	-15%	-17	35µM*
CCc1c(C)nc2ncnn2c1N1CCC(C(=O)NCc2cccs2)CC1	13%	-4%	31%	6%	-6	-10%
CCC(c1nnnn1Cc1ccco1)N(Cc1cc2cc(C)cc(C)c2[nH]c1=O)CC1CCCO1 (configuration not stated)	-21%[11.4 µM]	u	u	3.4µM*	u	u
COc1ccc(OCCNc2cc(N3CCOCC3)ccc2[N+](=O)[O-])cc1	79µM*	u	-21%	-27%	1	u
CCOC(=O)N1CCN(C(=S)NC(=O)c2ccc(F)c(F)c2)CC1	-9%	-24%	37%	-3%	4	45µM*
CCOC(=O)N1CCN(Cc2nc3ccc([N+](=O)[O-])cc3c(=O)n2-c2ccccc2F)CC1	-8%	-37%	13%	2%	3	79µM*
CC(C)(C)c1ccc(C(=O)NCC(c2cccnc2)N2CCc3ccccc3C2)cc1 (configuration not stated)	u	3.2µM*	u	x	x	u
CN(C)c1ccc(CN(CC2CCCO2)C(=O)COc2ccccc2Cl)cc1 (configuration not stated)	45µM*	40µM*	u	x	x	13µM*
CC(C)(C)c1cccc(Oc2nn[nH]n2)c1	-16%	-3%	31%	-9%	x	79µM*
O=C(NCCOc1ccccc1F)C1CCC(=O)N(CC2CCCCC2)C1 (configuration not stated)	-8%	6%	22%	-8%	6	x
COc1cc(C2C(C#N)=C(N)Oc3c2c(-c2ccccc2)nn3-c2ccccc2)cc(OC)c1OC (configuration not stated)	u	45µM*	-2%	-1%	-13	u
COc1cc2c(cc1OC)Cc1cc(OC)c(OC)cc1Cc1cc(OC)c(OC)cc1C2	x	x	x	x	x	-15%[2.33 µM]
COc1ccc(C(CC(=O)Nc2cc(OC)c(OC)c(OC)c2)N2Cc3ccccc3C2=O)cc1 (configuration not stated)	-29%	-30%	-11%	x	x	-45%[59 µM]
CC(=O)NNC(=O)c1sc(=S)n2c1[nH]c(=O)c1sccc12	79µM*	-23%	u	21µM*	188	13µM*
O=C(N/N=C/c1ccc2nccnc2c1)c1ccccc1O	x	-10%	x	x	x	16%
CCOC(=O)C1=C(c2ccccc2)c2cc(OC)ccc2OC1C(=O)OCC (configuration not stated)	x	x	x	x	x	58%
Cc1ccc(CN2C(=O)C(O)(c3c(C)[nH]c4ccccc34)c3ccccc32)cc1 (configuration not stated)	u	45µM*	u	x	x	u

High-throughput results as filed in PubChem BioAssay.
